High-throughput results deposited in PubChem by Broad Institute.
PfHsp90 yeast 2 – reduces growth (ATP signal) of yeast expressing P. falciparum Hsp90 | AID 504621 | actives 0.32% (n = 310,000) | S. cerevisiae expressing PfHsp90, BacTiter-Glo ATP, 48 h; yeast lacking PDR1 and PDR3 efflux regulators | inhibition, % at 9.4 µM;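 active = every replicate shows inhibition above about 80%, whatever the replicate mean, limit read from the data; inconclusive = mean inhibition reaches the set limit but some replicate falls short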;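 also: 0% = DMSO neutral controls and 100% = 20 µM radicicol positive controls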
NSD2 HMT inh – inhibitors of human histone methyltransferase NSD2; O96028; NSD2 peptide methylation, AlphaScreen, 120 min; inhibition, % at 12.5 µM; actives 0.54% (n = 310,000); AID 743445; in the data active = inhibition above about 50%
Target sequence (O96028 whole entry, looked up): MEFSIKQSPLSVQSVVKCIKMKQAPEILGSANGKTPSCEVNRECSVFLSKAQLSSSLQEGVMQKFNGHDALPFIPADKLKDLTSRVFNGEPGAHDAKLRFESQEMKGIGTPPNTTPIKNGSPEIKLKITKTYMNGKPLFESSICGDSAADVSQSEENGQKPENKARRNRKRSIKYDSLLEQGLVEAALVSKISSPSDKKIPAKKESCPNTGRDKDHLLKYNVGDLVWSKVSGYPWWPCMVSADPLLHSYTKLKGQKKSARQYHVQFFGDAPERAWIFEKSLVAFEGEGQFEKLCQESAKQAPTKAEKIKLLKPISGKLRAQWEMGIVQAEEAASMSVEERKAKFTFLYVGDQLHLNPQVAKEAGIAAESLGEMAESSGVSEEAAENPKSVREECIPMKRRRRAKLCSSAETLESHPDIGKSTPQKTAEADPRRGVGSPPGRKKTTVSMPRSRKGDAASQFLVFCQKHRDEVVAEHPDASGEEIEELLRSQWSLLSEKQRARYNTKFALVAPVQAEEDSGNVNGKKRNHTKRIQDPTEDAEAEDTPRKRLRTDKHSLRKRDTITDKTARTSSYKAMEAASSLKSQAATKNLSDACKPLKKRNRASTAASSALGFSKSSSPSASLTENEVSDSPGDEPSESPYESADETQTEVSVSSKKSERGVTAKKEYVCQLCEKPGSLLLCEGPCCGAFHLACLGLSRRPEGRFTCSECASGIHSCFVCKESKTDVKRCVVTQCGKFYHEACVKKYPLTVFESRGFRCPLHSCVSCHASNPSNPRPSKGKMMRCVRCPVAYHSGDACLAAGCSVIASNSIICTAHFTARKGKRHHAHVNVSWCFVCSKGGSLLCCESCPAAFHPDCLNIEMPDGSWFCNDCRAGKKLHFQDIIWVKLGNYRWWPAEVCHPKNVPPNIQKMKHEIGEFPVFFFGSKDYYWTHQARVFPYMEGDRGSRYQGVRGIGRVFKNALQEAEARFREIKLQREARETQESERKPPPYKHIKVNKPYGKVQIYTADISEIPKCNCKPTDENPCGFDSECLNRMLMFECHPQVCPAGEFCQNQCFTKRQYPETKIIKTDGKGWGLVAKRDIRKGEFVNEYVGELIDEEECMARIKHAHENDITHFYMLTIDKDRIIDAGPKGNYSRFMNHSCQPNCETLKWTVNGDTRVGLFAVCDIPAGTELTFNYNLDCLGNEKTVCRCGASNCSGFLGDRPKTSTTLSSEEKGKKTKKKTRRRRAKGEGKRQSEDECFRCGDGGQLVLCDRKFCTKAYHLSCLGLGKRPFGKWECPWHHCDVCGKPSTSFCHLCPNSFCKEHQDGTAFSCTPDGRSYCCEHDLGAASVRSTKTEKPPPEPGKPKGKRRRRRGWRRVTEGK
MITF act – activators of MITF-driven TRPM1 promoter activity in SK-MEL-5 cells; SK-MEL-5 TRPM1-promoter luciferase, 24 h; % of positive control, neutral wells = 0; activation, % at 12.5 µM; actives 0.75% (n = 300,000);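 active = mean activation of at least 80% with every replicate also reaching 80%; inconclusive = mean reaches 80% but some replicate falls short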;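 also: 0% = neutral control wells and 100% = parthenolide positive control wells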
MITF TRPM1 inh – inhibitors of MITF-driven TRPM1 promoter in melanoma cells; actives 0.83% (n = 330,000); SK-MEL-5 TRPM1 promoter luciferase, 24 h; inhibition, % at 12.5 µM;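 active = mean inhibition across replicates of 60% or more, whatever share of single replicates reaches that level; inconclusive = some that reach 60%, reason not given; inactive = mean inhibition across replicates below 60%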
Wnt act – activates Wnt/beta-catenin signaling in a reporter cell assay | activator, plate reader | activation, % at 9.35 µM | actives 1.2% (n = 300,000); in the data active = activation above about 30%, passing the limit was not always enough; inconclusive = no clear call, values can overlap the other calls;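 also: 0% = neutral control wells and 100% = positive control wells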
N-glyco inh – blocks N-linked glycosylation in D54 reporter cells; D54 ERlucT glycosylation luciferase reporter, 24 h; percent of 100 nM tunicamycin response; reporter increase, % at 12.5 µM; actives 0.23% (n = 360,000); AID 588692;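 active = mean luciferase reporter signal, scaled so untreated is 0 and the glycosylation-blocking control 100, at or above a set limit in every replicate; inconclusive = mean reaches the limit but not every replicate does; inactive = mean below the limit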;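 also: luciferase carries N-glycosylation sites so blocking glycosylation raises the light; 0% = median of neutral control wells and 100% = median of 100 nM tunicamycin wells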
Active calls of the source: *; ? = inconclusive; . = no result given. Shown are actives, neighbours in structure and some others; about 2.9% of the full set was active somewhere.

SMILES | PfHsp90 yeast 2 | NSD2 HMT inh | MITF act | MITF TRPM1 inh | Wnt act | N-glyco inh
O=C(N=Nc1c(O)[nH]c2ccccc12)c1cccs1 | -20.4 | . | 15.6 | -14.0 | 34.9* | -7.0
CC1CCCN(C2=C(NS(=O)(=O)c3ccc(Cl)cc3)C(=O)c3ccccc3C2=O)C1 (stereo unspecified) | 2.2 | 46.9 | -21.7 | 20.1 | -5.4 | 0.9
N#C/C(=C\c1ccc(OCc2ccc(F)cc2)cc1)C(=O)Nc1cccc(C(=O)O)c1 | 23.8 | 1.1 | 66.0 | -67.4 | 50.6* | -2.8
CC1(C)CCCN(C(=O)c2coc(=O)c(Br)c2)C1 | 2.8 | 114.0* | -3.9 | 9.0 | . | 3.0
O=C(CSc1nncs1)NC(=O)Nc1ccc2c(c1)OCCO2 | -10.0 | -2.7 | 57.4 | -62.7 | 37.3* | 0.3
CCC(=O)Nc1cccc(-c2ccc(N3CCC(C)CC3)nn2)c1 | 4.1 | 0.7 | 6.8 | -9.1 | 27.4 | -21.0
ClC1(Cl)CC1CSc1nc2ccccc2[nH]1 (stereo unspecified) | -20.9 | -6.4 | 65.5 | -70.1 | 8.5 | -2.2
O=C(c1cccs1)N1CCCC(c2nc3c(nnn3Cc3ccccc3Cl)c(=O)[nH]2)C1 (stereo unspecified) | 11.2 | 9.2 | -2.3 | 4.7 | -2.1 | 3.3
O=C(CSc1nnc(-c2cccc(Cl)c2)n1Cc1ccco1)Nc1ccc2c(c1)OCO2 | . | 0.0 | . | . | . | .
CCOC(=O)c1cnn(-c2ccc(C)cc2)c1N | -16.9 | -0.9 | 76.9 | -71.9 | 44.5* | -0.7
O=C(C(O)c1ccccc1)N1CCN(S(=O)(=O)c2ccc(C(F)(F)F)cc2)CC1 (stereo unspecified) | . | . | . | . | -1.9 | .
O=C(N[C@H](Cc1ccccc1)C(=O)NCCCN1CCCC1=O)[C@H]1O[C@@H](n2ccc(=O)[nH]c2=O)[C@H](O)[C@@H]1O | . | -6.9 | . | . | -3.0 | .
c1ccc(-n2nnc(-c3cccnc3)n2)cc1 | -3.5 | . | 91.1* | -92.7 | 27.6 | -1.2
N#C/C(=C\c1ccc(OCc2ccccc2)cc1)C(N)=O | 8.8 | 4.1 | 63.1 | -61.9 | 40.9* | 1.6
Cc1cccc(-c2nc(CNC(=O)c3ccco3)cs2)c1 | -31.6 | -2.9 | 27.1 | -21.9 | 8.3 | .
O=C(Nc1ccccc1N1CCCCC1)c1ccc([N+](=O)[O-])o1 | . | -0.4 | -26.1 | 26.8 | -3.2 | 8.4
CCCNC(=O)c1oc2ccc3c(c2c1C)C(=O)CC(C)(C)O3 | 12.6 | -2.0 | 89.2* | -82.9 | 59.2* | -8.7
N#C/C(=C\c1ccc(OCc2ccc(Br)cc2)cc1)C(=O)Nc1cccc(C(=O)O)c1 | -19.6 | -2.8 | 46.7 | -49.0 | 29.6 | -10.3
O=C(CSc1nnc(SCc2ccccc2Cl)s1)N/N=C/c1ccc(C(=O)O)cc1 | 20.5 | 6.4 | 10.1 | -9.9 | 18.6 | 1.1
O=C(CSc1nnc(-c2ccc(Br)cc2)o1)Nc1cccc(C(=O)O)c1 | -5.6 | -1.4 | -87.8 | 88.3* | 7.8 | -9.2
COCCNC(=O)c1cc2c(s1)-c1ccc(Cl)cc1SC2 | 2.0 | -0.1 | 42.3 | -60.6 | 43.2* | -7.5
CCOc1cc(/C=N/NC(=O)CSc2nnc(C)s2)ccc1OCc1ccccc1Cl | -20.4 | -1.1 | -2.5 | 7.4 | 52.3* | -2.3
Nc1ncnc2c1ncn2[C@@H]1O[C@H](C(=O)Nc2cc(C(F)(F)F)cc(C(F)(F)F)c2)[C@@H](O)[C@H]1O | . | . | . | . | -2.5 | 3.0
CN(C)/C=C(\C#N)C(=O)Nc1ccc(F)cc1 | -11.4 | -0.3 | 56.2 | -52.2 | . | -1.6
CCC[C@H]1[C@@H](NC(=O)c2cccc(N(C)C)c2)CC[C@@]23CCCN2C(=O)CCC[C@@H]13 | . | 2.1 | . | . | . | .
SMILES | PfHsp90 yeast 2 | NSD2 HMT inh | MITF act | MITF TRPM1 inh | Wnt act | N-glyco inh
C#CCN1C[C@@]2(O)CC[C@@H](O)[C@@H](OC)[C@@H]2[C@@]1(C)[C@H](O)CC=C(C)C | . | -1.0 | . | . | 3.3 | .
Cc1cc(C)nc(SCC(=O)c2ccc(F)cc2F)n1 | 2.4 | -2.5 | 13.5 | -13.4 | -0.7 | -1.7
O=C(CNC(=O)c1ccc(Cl)cc1Cl)OCC(=O)N1CCOCC1 | . | -2.1 | . | . | . | .
Cc1ccc(N2C(=NC(=O)c3ccccc3)SC3CS(=O)(=O)CC32)cc1 (stereo unspecified) | -18.4 | 0.2 | 0.9 | 3.0 | 0.3 | 0.1
CN(C)CC1CCC/C(=C\c2ccc(OC(=O)/C=C/c3ccc(Cl)c(Cl)c3)cc2)C1=O (stereo unspecified) | 7.9 | 0.9 | 0.8 | 1.8 | -4.7 | 2.3
Cc1cccc2sc(NC(=O)c3cc(S(=O)(=O)N(C)C)ccc3N3CCCC3)nc12 | -23.9 | -2.3 | -29.4 | 33.5 | -11.4 | 86.5*
S=C(Nc1ccccc1)c1nc2ccccc2s1 | 0.5 | . | 30.8 | -24.6 | 56.4* | -2.3
O=C(O)CCCC(=O)Nc1cccc([N+](=O)[O-])c1 | -13.0 | -4.9 | 4.0 | -4.3 | -0.4 | 2.2
CC(=O)c1cccc(NC(=O)c2ccc3c(c2)CCCC3)c1 | -4.8 | 0.8 | 113.0* | -100.2 | 23.7 | -5.3
C=CCNc1nc(Nc2ccc(-c3nc4ccccc4o3)cc2)nc(N2CCOCC2)n1 | -3.5 | 0.7 | 15.6 | -13.5 | 5.1 | -3.6
COc1ccccc1C(=O)Nc1nc2ccccc2[nH]1 | 98.7* | 11.6 | -96.3 | 96.3* | -16.5 | -19.7
O=C(OCCc1ccccn1)c1cccc([N+](=O)[O-])c1 | 3.7 | . | 0.9 | -0.6 | -3.3 | 0.6
Clc1ccc(Cn2c(/C=C/c3ccco3)nc3ccccc32)cc1 | 8.3 | -0.7 | 45.0 | -44.9 | 34.0* | -0.2
CCOC(=O)c1ccc(S(=O)(=O)NCCNCc2ccccc2)cc1 | . | -2.9 | 2.3 | 0.6 | 39.1* | -3.1
COc1ccc(NC(=O)O/N=C/c2ccccc2)cc1 | 6.0 | -1.6 | 75.0 | -76.2 | 38.7* | -1.1
CCOc1ccc(OCC(=O)OCC(=O)NCC2CCCO2)cc1 (stereo unspecified) | . | 7.1 | -10.4 | 11.2 | 1.9 | -1.2
Cc1cc(C)cc(-n2ccn(CC(=O)NCCc3ccccc3)c(=O)c2=O)c1 | 9.4 | -4.6 | -2.2 | -0.2 | -1.6 | 4.4
CCn1c(C)cc(C(=O)COC(=O)c2cccnc2SC)c1C | -16.0 | 0.1 | 27.0 | -27.6 | 16.8 | -8.0
Cc1ccc(C(=O)O)cc1N=Cc1cc(Br)cc(Br)c1O | 107.4* | . | -17.6 | 18.3 | . | 0.4
COc1c(/C=C2\SC(=Nc3ccccc3Cl)NC2=O)cccc1[N+](=O)[O-] | -11.0 | 6.7 | -1.9 | 5.1 | 0.5 | 4.1
Cc1cccc(NC(=O)c2c(O)c3ccccc3[nH]c2=O)c1 | 2.1 | . | 105.7* | -95.5 | 41.0* | -1.7
COc1ccc(-c2nnc(SCC(=O)Nc3cccc(Cl)c3)o2)cc1 | . | -0.4 | . | -34.6 | 46.0* | -3.9
Cn1c2ccccc2c(=O)c2cc(C#Cc3ccccn3)ccc21 | 10.1 | . | 102.4* | -103.5 | 21.4 | -0.2
CCc1ccc(C(=O)CCC2CCCCC2=O)cc1 (stereo unspecified) | 6.3 | -5.3 | 88.5* | -90.8 | . | -1.1
COc1ccc(C(=O)NC(=S)Nc2nc(C)cc(C)n2)cc1Br | . | -0.9 | . | . | 41.8* | -1.9
Cn1c(SCC(=O)Nc2ccccc2C(F)(F)F)nc2c(c1=O)SCC2 | 29.1 | 3.4 | -23.0 | 23.3 | -0.1 | -0.1
